CD11b adhes enh = increases human CD11b/CD18 adhesion to fibrinogen; P05107+P11215; K562 CD11b/CD18 adhesion to fibrinogen, ATPlite luminescence; activation, % at 10 µM; 0.07% of 93,000 active; AID 1499;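 active = 10 µM primary screen giving 50% or more activity, confirmed by 40% or more on retest at that dose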
CD11b adhes inh = inhibitors of human CD11b/CD18 binding to fibrinogen; P05107+P11215; K562 CD11b/CD18 adhesion to fibrinogen, ATPlite luminescence; Mn2+ added to activate the integrin; inhibition, % at 10 µM; 0.54% of 93,000 active;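 active = primary inhibition of 50% or more at 10 µM, then 40% or more on retest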
CYP2C9 act = increases human cytochrome P450 2C9 activity; recombinant CYP2C9, luciferin-H conversion, luminescence; hits give high values; factor 1 = untreated enzyme, 0 = blocked; activation factor at 5 µM; 1.4% of 96,000 active; AID 1024;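 active = activation factor of 2 or more for CYP2C9 at a 5 µM dose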
CYP2C19 activ = activators of human cytochrome P450 2C19; AID 1025; activation factor at 5 µM; recombinant CYP2C19, luciferin-H EGE luminescence; hits give high values; 0 = fully inhibited enzyme, 1 = untreated enzyme; 96,000 tested, under 10 active;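 active = activation factor of at least 2 at 5 µM in the primary screen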
Target sequence (P33261 whole entry, looked up): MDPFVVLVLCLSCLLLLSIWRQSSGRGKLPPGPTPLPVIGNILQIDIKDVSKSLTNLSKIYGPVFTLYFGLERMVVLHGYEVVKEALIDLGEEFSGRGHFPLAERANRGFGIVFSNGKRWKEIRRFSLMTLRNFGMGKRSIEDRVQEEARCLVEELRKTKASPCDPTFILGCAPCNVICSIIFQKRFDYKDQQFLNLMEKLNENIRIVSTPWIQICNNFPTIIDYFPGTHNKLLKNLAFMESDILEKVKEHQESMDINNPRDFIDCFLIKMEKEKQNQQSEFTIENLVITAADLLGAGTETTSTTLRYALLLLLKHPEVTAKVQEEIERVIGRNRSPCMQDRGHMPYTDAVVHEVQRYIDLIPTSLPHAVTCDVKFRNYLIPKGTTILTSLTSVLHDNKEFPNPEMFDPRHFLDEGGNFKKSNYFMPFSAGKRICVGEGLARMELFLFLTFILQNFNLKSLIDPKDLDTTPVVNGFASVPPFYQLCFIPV
CYP2C9 inhib = blocks human cytochrome P450 2C9; CYP2C9 Supersomes, luciferin-H conversion, luminescence; inhibition, % at 5 µM; 20% of 96,000 active; AID 777;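 active = blocking of liver enzyme CYP2C9 beyond about 50% at 5 µM, limit read from the data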
CYP2C19 inhib = blocks human cytochrome P450 2C19; P33261; CYP2C19 Supersomes, luciferin-H EGE luminescence, 30 min; inhibition, % at 5 µM; 21% of 96,000 active; AID 778;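 active = CYP2C19 inhibition above a set limit at 5 µM in the primary screen, cut at about 50% in these data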
Large screens that a line does not name were inactive. Hits are enriched below; roughly 28% of the tested compounds scored in any of these assays.

Fc1ccccc1NC(=S)NNc1ncc(C(F)(F)F)cc1Cl	CD11b adhes inh 80.7, CYP2C9 inhib 86.9, CYP2C19 inhib 55.2
O=C(NCc1ccccn1)c1ccc(N2CCCC2=O)cc1	none
O=c1c2c(-c3ccccc3)csc2ncn1/N=C/c1c2ccccc2cc2ccccc12	CYP2C9 inhib 84.7
CC(C)C(C(=O)NCc1ccco1)N(C(=O)CNS(=O)(=O)c1ccccc1)C1CCCC1 (stereo not drawn)	none
O=C(NCc1ccc(Cl)cc1)c1ccc(COCC(F)(F)F)o1	CYP2C19 inhib 51
CCC1SC(=NC(=O)c2ccc(Cl)c(Cl)c2)NC1=O (stereo not drawn)	CYP2C9 inhib 58
CCCCc1[nH]nc2c1C1(C(=O)N(CC)c3ccccc31)C(C#N)=C(N)O2 (stereo not drawn)	none
Cn1c(=O)n(CCN2CCOCC2)c(=O)c2c1nc1n2CCN1c1ccc(Oc2ccccc2)cc1	none
COC(=O)C1=C(CN2CCc3ccccc32)NC(=O)NC1c1cc(C)ccc1C (stereo not drawn)	none
CCOc1ccc(-c2nnn(CC(=O)c3cc(OC)ccc3OC)n2)cc1	none
CCOC(=O)/C(C(N)=NCCO)=C(/O)c1ccccc1	none
Cc1ccc(S(=O)(=O)c2nc(S(=O)(=O)c3ccc(C)cc3)c(NCc3ccco3)s2)cc1	none
CC1(C)CC(C#N)(N2CCOCC2)CCO1 (stereo not drawn)	none
CS(=O)(=O)c1ccc2nc(NC(=O)C3COc4ccccc4O3)sc2c1 (stereo not drawn)	CYP2C9 inhib 76
Cc1cccc(OCC(=O)N(C)CCc2ccccn2)c1	CYP2C19 inhib 68
CCOc1ccc(-c2noc(-c3ccncc3)n2)cc1OCC	CYP2C9 inhib 80, CYP2C19 inhib 70
Cc1ccc2c3c1C1(C(=O)N3C(C)(C)CC2C)C(C#N)=C(N)Oc2cc(O)ccc21 (stereo not drawn)	CYP2C9 inhib 89.3, CYP2C19 inhib 69.7
COc1cc(CNCCO)ccc1OC1CCCC1	none
c1cncc(-c2nnc3sc(C4CCCCC4)nn23)c1	CYP2C19 inhib 94
COCCCn1c(Cc2ccccc2)nnc1SCC(=O)N1CCCCC1	none
Cn1c(=O)c2c(nc(N3CCN(c4ccccc4)CC3)n2CCCc2ccccc2)n(C)c1=O	none
COc1ccc(-n2cnnc2SCc2csc(-c3ccccc3)n2)cc1	CYP2C19 inhib 75
CCn1c(SCC(=O)OC2CCCCC2)nc2ccccc2c1=O	CYP2C9 inhib 77, CYP2C19 inhib 87
COC(=O)c1ccccc1NC(=O)CSc1nnnn1C1CCCCC1	none
COc1cc(/C=C/C(=O)OCC(=O)c2c[nH]c3ccccc23)ccc1OC(F)F	none (no result: CYP2C9 act, CYP2C19 activ, CYP2C9 inhib, CYP2C19 inhib)
O=C(COc1cccc(-n2cnnn2)c1)N1CCOCC1	none
C=CCOC(=O)Nc1c(C(=O)OC)[nH]c2ccc(Cl)cc12	none
COc1ccc(S(=O)(=O)N2CCC[C@H]2C(=O)NC2=NCCS2)cc1	none (no result: CD11b adhes enh, CD11b adhes inh)
COc1cccc(OC)c1Oc1ccc(C(F)(F)F)cn1	CYP2C19 inhib 65.7
COc1ccc(-c2cnn(-c3ccccc3)c2N)cc1OC	CYP2C9 act 2.2
COc1ccc(-c2nn3c(-c4ccc(F)cc4)nnc3s2)cc1	none
CC(Sc1ccc(Cl)cc1)C(=O)NCc1cccnc1 (stereo not drawn)	CYP2C19 inhib 51
O=C(CCS(=O)(=O)c1cccc2nsnc12)NCc1ccccc1Cl	none
CC(C(=O)Nc1cccc([N+](=O)[O-])c1)N1CCN(C/C=C/c2ccccc2)CC1 (stereo not drawn)	none (no result: CYP2C9 act, CYP2C19 activ, CYP2C9 inhib, CYP2C19 inhib)
CCN1C(=O)c2cccc3c(S(=O)(=O)NCCc4c[nH]c5ccccc45)ccc1c23	CYP2C9 inhib 84, CYP2C19 inhib 63
CCOC(=O)Nc1cccc(Cl)c1C	none
CCOC(=O)NC(NCc1ccccc1Cl)(C(F)(F)F)C(F)(F)F	CYP2C19 inhib 58
O=S(=O)(/N=C(/Nc1ccccn1)c1ccccc1)c1ccccc1	none (no result: CD11b adhes enh, CD11b adhes inh)
Cn1c(=O)c(=O)n(C)c2cc(S(=O)(=O)N3CCN(C4CCCCC4)CC3)ccc21	CYP2C9 act 2.5
Cc1cc(C)c2c(CC(=O)N(CCC#N)Cc3cccnc3)coc2c1	CYP2C19 inhib 51.0
CCOc1ccc(/C=N/n2cnnc2)cc1	CYP2C19 inhib 81.7
COC(=O)[C@@H](NC(=O)Nc1ccc(OC)cc1)C(C)C	none
Cc1cc(C)nc(N2CCC(C(=O)Nc3nnc(C)s3)CC2)n1	none
CCn1c(Cc2ccccc2)nnc1SCC(=O)Nc1ccc(N)cc1	none
Cc1noc(/C=C/N(C)C)c1S(=O)(=O)N1CCCC(C(=O)NCc2ccc(Cl)cc2)C1 (stereo not drawn)	CYP2C9 inhib 77
COc1ccc(N(CC(=O)N2CCCCC2)S(=O)(=O)c2c(C)nn(C)c2C)cc1	none
CCOc1ccc(NC(=O)c2cccc3c2C(=O)N(Cc2cccnc2)C3)cc1	CYP2C9 inhib 77
CCC(OC(=O)c1cccs1)C(=O)NCc1ccc2c(c1)OCO2 (stereo not drawn)	CYP2C9 inhib 79.2, CYP2C19 inhib 69.4
CCOC(=O)/C(=C\Nc1ccc(OC(F)(F)F)cc1)Sc1ncc(C(F)(F)F)cc1Cl	none
CCCCOc1ccc(-c2nnn(CC(=O)Nc3ncc(CC(=O)OCC)s3)n2)cc1	CYP2C9 inhib 76
COCCn1c(SCC(=O)c2ccc(F)cc2)nnc1C(C)C	CYP2C9 inhib 78.7, CYP2C19 inhib 75.9
CCOC(=O)c1c(NC(=O)c2ccn(CC)n2)sc2c1CCCC2	CYP2C9 inhib 68, CYP2C19 inhib 55
CSc1nnc(NC(=O)c2cc3ccccc3oc2=O)s1	none
Cc1ccc2c(c1)cc1c(=O)[nH]ncn12	none (no result: CD11b adhes enh, CD11b adhes inh)
COc1ccccc1CNC(=O)c1ccc(-c2ccccc2)cc1	none (no result: CYP2C9 act, CYP2C19 activ, CYP2C9 inhib, CYP2C19 inhib)
COc1ccc(CN2c3cc(S(=O)(=O)N4CCOCC4)ccc3N3CCCC32)cc1 (stereo not drawn)	none
CCOC(=O)c1[nH]c(CSc2nnc(-c3ccc(OC)cc3)o2)c(C(=O)OCC)c1C	CYP2C9 inhib 85, CYP2C19 inhib 73
Cn1c(=O)oc2cc(S(=O)(=O)N3CCCC(C(=O)NCc4cccs4)C3)ccc21 (stereo not drawn)	none
O=C(Nc1cc(C(F)(F)F)ccc1N1CCOCC1)C1Cc2ccccc2CN1C(=O)c1ccco1 (stereo not drawn)	CYP2C9 inhib 96, CYP2C19 inhib 90
Cc1nc(CS(=O)(=O)c2ccc(Cl)cc2)cc(Sc2ccccc2Cl)n1	CYP2C9 inhib 67, CYP2C19 inhib 52
O=C(c1ccc(COCC(F)(F)F)o1)N1CCCCCC1	CYP2C19 inhib 51 (no result: CD11b adhes enh, CD11b adhes inh)
COc1ccc(C2C(C#N)=C(N)OC(C(C)(C)C)=C2C#N)cc1OC (stereo not drawn)	CYP2C9 inhib 90.2, CYP2C19 inhib 60.6
CC(=O)N1CCC2(CC1)C(C#N)=C(N)OC1=C2C(=O)CC(C)(C)C1	none (no result: CD11b adhes enh, CD11b adhes inh)
Cc1ccc(-c2nsc3c(N4CCN(C(=O)c5ccco5)CC4)ncnc23)cc1	none
Cn1nnnc1SCC(=O)N1CCN(c2ccc(Cl)cc2)CC1	none
COc1cc2c(cc1NC(=O)CSc1ccc(C)cc1)oc1ccccc12	none (no result: CD11b adhes enh, CD11b adhes inh)
